Screen size: about 360,000 compounds; about 680 (0.19%) were called active. This is one part of a sample in which actives are shown more often than they occur. Rule as the data show it: active = inhibition above about 25%; inactive = the rest.
target: Arf-GAP with SH3 domain, ANK repeat and PH domain-containing protein 1 (Homo sapiens) (UniProt Q9ULH1); test: blockers of ASAP1-stimulated ARF1 GTP hydrolysis – biochemical, fluorescence polarization, primary screen (AID 624377); details: GDP FP detection, at 16.5 µM, stronger effect = higher value;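 also: 0% = vehicle with enzyme and substrate and 100% = no enzyme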
Sequence (Q9ULH1 325-724 limits assumed): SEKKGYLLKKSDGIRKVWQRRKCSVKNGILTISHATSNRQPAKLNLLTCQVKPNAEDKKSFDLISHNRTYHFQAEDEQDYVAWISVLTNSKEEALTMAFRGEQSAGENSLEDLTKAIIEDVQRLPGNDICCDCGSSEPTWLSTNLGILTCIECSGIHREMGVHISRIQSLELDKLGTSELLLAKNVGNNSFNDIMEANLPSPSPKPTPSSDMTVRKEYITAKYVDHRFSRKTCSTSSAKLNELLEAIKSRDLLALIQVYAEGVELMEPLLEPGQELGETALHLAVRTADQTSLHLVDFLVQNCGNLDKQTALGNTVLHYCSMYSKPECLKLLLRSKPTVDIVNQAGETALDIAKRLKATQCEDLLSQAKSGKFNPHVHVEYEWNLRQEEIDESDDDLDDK

inhibition, inactive:
CC(=O)c1cccc(-c2cnc3c(NC=O)cc(-c4ccccc4Oc4ccccc4)cn23)c1 -4.36%
CC(=O)N1C[C@@H](CO)[C@@H](N(C)C(=O)C(C)(C)C)C[C@H]1c1ccccc1Br -5.76%
CCOC(=O)c1ccc(NC(=O)c2c(N)n(C)c(=O)[nH]c2=O)cc1 10.2%
CN(C)C(=O)c1ccc(NC(=O)c2ccccc2-c2ccccc2)cc1 6.53%
COc1ccc(C2=CN(Cc3ccccc3)C(c3ccc(OC)cc3)CC2=O)cc1 (stereo not given) 12.3%
C=CCN=C1NC(c2ccccc2)C(C(=O)OC)=C(C)N1Cc1ccc(C(F)(F)F)cc1 (stereo not given) 9.79%
CC(C)C[C@H](NC(=O)CC1CCCC1)C(=O)N1CCC[C@H]1C(=O)NCc1ccccc1 -6.9%
C[C@H](O)[C@@H]1C(=O)N2CCc3c([nH]c4c(-c5ccc6c(c5)OCO6)cccc34)[C@@H]2C[C@@H]1N(C)C(=O)c1ccco1 -3.66%
Cc1nc(NC(=O)C(C)(C)C)sc1[N+](=O)[O-] -0.12%
Clc1cccc2c1C1CC2CCN1Cc1ccccc1 (stereo not given) -8.11%
COC(=O)C(C(=O)OC)c1ccccc1NS(=O)(=O)c1cccc2ccccc12 -1.63%
CC(C)(C)C(c1nc2ccccc2[nH]1)n1c(Cc2csc3ccccc23)nc2ccccc21 (stereo not given) 0.61%
COc1cccc(CNC(=O)[C@H]2CCCN2C(=O)[C@H]2CCCN2C(=O)c2cc(F)cc(F)c2)c1 6.55%
COC(=O)[C@H](CC(C)C)NS(=O)(=O)c1c(F)cccc1F 0.11%
COc1ccc(NC(=O)CSc2nnnn2-c2cccc(OC)c2)cc1 3.21%
CCN1CCCC1CNC(=O)c1ccc2c(c1)NC(=O)/C(=C\c1ccccc1F)S2 (stereo not given) -12.3%
C=CC1=CCN(S(=O)(=O)C(C)(C)C)[C@@H]1CCO -14.4%
COC(=O)c1sc(N2CCN(Cc3ccccc3)CC2)nc1N 6.27%
COCc1cc(N2CCN(C(=O)OC(C)(C)C)C[C@@H]2C)ccc1N1CCN(Cc2ccccc2)[C@H](C)C1 -0.13%
O=C(NCc1ccccc1)[C@H]1CCCN1C(=O)[C@@H]1CCCN1C(=O)c1ccc(Cl)cc1Cl -1.03%

— PubChem BioAssay AID624377 (The Scripps Research Institute Molecular Screening Center, 2012)
